# Most compounds without a hit are left out; they make up all but 22% or so of the library.
# Pf growth 48h: P. falciparum growth inhibition at 48 hours (one generation); P. falciparum luciferase growth in erythrocytes, 48 h; Potency, µM (highest dose often 28.7 µM), for the others: at the top dose activity change, negative = inhibition, most hits filed as inhibitors; hit rate 5.9% among 310,000; AID 504832; further: potency means the concentration at half of the fitted maximal effect; on the % scale 0 is the no-effect control and ±100 the full control effect
#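 Compounds are pin-transferred into medium, infected erythrocytes (2% hematocrit, 0.1% parasitemia final) are added, and plates sit one parasite generation at 37 C in 5% CO2. Detection reagent is then added and luminescence measured.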
# Cycloheximide cs: counter-screen for Shiga toxin inhibitors: cycloheximide protein synthesis inhibition. cell reporter, cycloheximide protein synthesis inhibition counterscreen. max response, %. hit rate 12% among 300,000; in the data active means max response mostly above about 13%, no sharp cut-off; inactive means mostly below about 14%; further: read at 38.3 µM for the half of the compounds with a filed dose; 0% is about no effect
# Shiga toxin inh: inhibitors of Shiga toxin in Vero cells | Vero cells, Shiga toxin protein synthesis inhibition reporter | AID 2315 | hit rate 9.2% among 290,000 | inhibition, % at 38.7 µM; in the data active means inhibition mostly above about 28%, no sharp cut-off; inactive means mostly below about 43%; further: 0% is about no effect
# LmPK inhibitor: blocks Leishmania mexicana pyruvate kinase activity | hit rate 0.37% among 290,000 | Q27686 | AID 1721 | Potency, µM (series often up to 57.5 µM), inactives show at the highest dose activity change, negative = inhibition, usual class: inhibitors | purified LmPK, Kinase-Glo ATP luminescence, 1 h; further: potency means the concentration at half of the fitted maximal effect; on the % scale 0 is the no-effect control and ±100 the full control effect
# Target sequence (Q27686 whole entry, looked up): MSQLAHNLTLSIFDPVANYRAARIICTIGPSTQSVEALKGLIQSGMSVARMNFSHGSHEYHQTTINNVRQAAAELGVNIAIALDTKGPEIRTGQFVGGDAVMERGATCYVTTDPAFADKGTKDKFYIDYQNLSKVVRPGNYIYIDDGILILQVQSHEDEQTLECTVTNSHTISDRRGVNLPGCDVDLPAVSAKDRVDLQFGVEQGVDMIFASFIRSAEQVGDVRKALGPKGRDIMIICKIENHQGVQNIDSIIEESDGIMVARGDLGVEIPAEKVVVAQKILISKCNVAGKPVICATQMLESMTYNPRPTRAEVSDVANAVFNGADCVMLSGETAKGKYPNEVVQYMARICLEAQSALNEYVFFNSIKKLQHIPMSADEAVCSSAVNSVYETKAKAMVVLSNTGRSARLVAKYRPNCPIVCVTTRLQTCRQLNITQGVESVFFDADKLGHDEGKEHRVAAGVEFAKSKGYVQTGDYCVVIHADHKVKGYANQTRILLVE
#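 ATP generated from ADP (0.1 mM) and PEP (0.5 mM) by 0.1 nM LmPK over 1 h at room temperature (pH 7.2 imidazole buffer) was detected by coupled luciferase luminescence. Values were normalized to uninhibited and no-enzyme wells.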
# Pf growth 96h: P. falciparum growth inhibition at 96 hours. P. falciparum luciferase reporter growth, 96 h. AID 504834. Potency, µM (series often up to 28.7 µM), for inactives: top-dose activity change, negative = inhibition, actives largely listed as inhibitors. hit rate 6.9% among 320,000; further: potency means the concentration at half of the fitted maximal effect; on the % scale 0 is the no-effect control and ±100 the full control effect
#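 Luminescence readout: decreased luciferase signal marks inhibited growth of reporter-expressing P. falciparum in infected red cells (2% hematocrit, 0.05% parasitemia final), exposed to compound two generations (96 h, 37 C, 5% CO2).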
# * marks the source's active call; other numbers are inactive results; ? = inconclusive; · = not tested or not shown. Unless noted, the call rests on the fitted dose curve; in most records, active means well fitted inhibition curve with a large enough effect; inconclusive means small, poorly fitted or top-dose-only effect, or another doubt; inactive means no such curve, though single readings can be large or run the other way.
SMILES,Pf growth 48h,Cycloheximide cs,Shiga toxin inh,LmPK inhibitor,Pf growth 96h
Cc1ccc(NC(=O)c2cc(C)on2)cc1,110%,56*,62,-14%,0%
CCOC(=O)c1c(NC(=O)c2ccoc2C)sc(C(=O)N(C)C)c1C,·,-1,-13,-2%,10µM*
O=C(Nc1ccc(C(F)(F)F)cn1)Nc1cccs1,35%,26*,35*,-3%,51%
COc1ccc(OCC(=O)Nc2cc(OC)ccc2N2CCCCC2)cc1,12µM*,-3,3,-11%,42%
Cc1ccc(Cl)cc1N1CCN(C(=O)c2noc(C(C)C)c2[N+](=O)[O-])CC1,?,4,22,4%,?
CCOc1ccc(CNC(=O)CCc2cn(Cc3ccccc3)c3ccccc23)cc1,-6%,-3,20,2%,?
COc1ccccc1OCC(=O)Nc1ccc(-c2nnc(-c3ccco3)o2)cc1,8%,2,-20,1%,1%
CCOc1ccc(CNC(=O)CCCOc2cc(=O)n(C)c3ccccc23)cc1,·,-3,-8,1%,·
Cc1ccc(N=Nc2ccc(O)c3ncccc23)cc1,0.47µM*,-6,-9,-3%,?
O=C(Nc1ccc(N2CCCCC2)cc1)c1ccc2c(c1)OCCO2,·,35*,75*,-13%,107%
O=C(COc1ccc2ccccc2c1Br)N1CCOCC1,50%,25,39*,1%,·
CC(C)CCNC(=O)C(c1ccncc1)N(Cc1cccs1)C(=O)Cn1nnc(-c2ccc(F)cc2)n1 (centres undefined),15µM*,-2,2,6%,62%
CCc1nnc(SCC(=O)N2CCc3ccccc32)n1CC,1%,-3,-1,-2%,?
COc1ccc(NC(=O)c2cc(-c3cccs3)on2)cc1OC,-5%,24*,36,4%,-15%
O=C(Nc1ccc(Oc2cccc(C(F)(F)F)c2)nc1)c1ccccc1,10µM*,-3,-2,-3%,15µM*
COc1ccc(S(=O)(=O)N2CCN(c3ccccc3OC)CC2)cc1C(=O)N1CCCCC1,-16%,-2,9,-4%,31%
C[n+]1nc(Nc2ccccc2)sc1-c1ccc(C(=O)O)cc1,9%,1,-9,0%,12%
CCOc1ccc(-c2cnc3n2CCCCC3)cc1,-24%,8.6*,15,-6%,?
CC(C)N(Cc1nccn1C)C(=O)c1cc(COc2cccc(C(F)(F)F)c2)on1,10%,-6,-4,7%,-14%
CC1CCC(NC(=O)c2ccc3nc[nH]c3c2)CC1 (centres undefined),42%,41*,47*,-2%,56%
CCC(C)N(C(=O)CSc1nnc(NC(C)C)s1)C1CCS(=O)(=O)C1 (centres undefined),26%,·,·,·,6%
Cc1occc1-c1nnc(SCC(=O)N2c3ccccc3CCc3ccccc32)n1C,7.4µM*,7,25,-1%,·
CCc1ccc(-n2c(C)cc(/C=N/NC(=O)c3ccncc3)c2C)cc1,?,7,10,-2%,164%
CC1(C)Cc2c(cnn2-c2ccccc2)-c2c1c1ccccc1n2CC(O)CBr (centres undefined),-30%,-3,-15,1%,?
O=C(NNC(=O)c1ccc[nH]1)Nc1cccc(C(F)(F)F)c1,28%,43*,72*,0%,66%
SMILES,Pf growth 48h,Cycloheximide cs,Shiga toxin inh,LmPK inhibitor,Pf growth 96h
CC(C)N1CCc2c(sc(NC(=O)Cc3ccccc3)c2C(N)=O)C1,?,-4,-4,-6%,?
CC(C)(C)c1ccc2c(c1)OC(C(=O)N/N=C\c1ccncc1)CO2 (centres undefined),-24%,-3,-2,1%,22%
O=C(CCc1cccc(Cl)c1)N1CCCC(Nc2ccccc2)C1 (centres undefined),-7%,-3,12,-5%,-29%
COc1ccc(C2=NOC(C(=O)N3CCCc4ccccc43)C2)cc1 (centres undefined),35%,23*,40,2%,175%
COc1ccccc1NC(=O)Nc1ccnn1C1CCN(C(=O)c2ccccn2)CC1,-23%,1,-2,-4%,-9%
CC(C)Oc1ccc(C(=O)NCc2cccs2)cc1,·,50*,36*,0%,23%
O=C(Nc1cc(Cl)cc(Cl)c1)c1cnn2cccnc12,32%,1,-28,7%,-27%
Cc1nn(C)cc1CN(C)C(=O)CCc1nnc(CCC2CCCCC2)o1,-5%,11*,64,-3%,0%
CC1CCN(c2c(NCC3CCC(C(=O)NC4CCCCCC4)CC3)c(=O)c2=O)CC1 (centres undefined),?,-1,-9,8%,?

# Compound activity: PubChem BioAssay, National Center for Advancing Translational Sciences (NCATS)
